Records with an inconclusive call do not appear. The source made the active and inactive calls.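 How the source made its calls, unless noted: active means viability loss from added drug above about 55%, and viability with drug at most 40%, in both replicates (limit read from the data, passing the limit was not always enough); inconclusive means both conditions met in only one replicate; inactive means neither replicate meets both conditions.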
How the values were obtained:
[1] = Her2 expression decrease, cell viability multiplex – SKBR3 breast tumor cells, AlphaScreen, ATP viability, primary screen (AID 461;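 active means Her2 level under about 52% in both replicate screens, with viability over 70% of control, limit read from the data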;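 on Her2 level: lower value means less Her2 protein in the cells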;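 on viability: percent of carrier control wells set as 100% viability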); details: SKBR3 Her2 protein level, 18-24 h, measured here: SKBR3 viability, ATP luminescence, at 10 µM
[2] = biological target: Receptor tyrosine-protein kinase erbB-2 (Homo sapiens) (UniProt P04626); experiment: as above; details: 18-24 h, at 10 µM, stronger effect = lower value
[3] = reduced viability of SK-BR-3 breast cancer cells – cell-based, 24 h, human, pilot screen (AID 572;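 active means viability at or below 10% of carrier control in both of two separate runs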;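 further: compound exposure lasted between 18 and 24 h rather than exactly 24 h; 100% = carrier-treated control wells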); details: SK-BR-3 viability, CellTiter-Glo luminescence, at 10 µM, stronger effect = lower value
[4] = HUVEC growth inhibition – cell-based, human, primary screen (AID 575;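 active means viability at or below 30% in both replicate assays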;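 further: 100% = median of untreated cell wells with 0.1% DMSO on each plate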); details: HUVEC proliferation, CellTiter-Glo luminescence, 72 h; at 10 µM; stronger effect = lower value
[5] = H69AR cell proliferation blockers – human, duplicate replicates, primary screen (AID 580;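 active means viability at or under a set limit in both replicates, limit being median viability minus 3 SD, cut at about 48% in these data, passing the limit was not always enough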;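 further: 100% = mean luminescence of untreated wells and 0% = no signal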); details: H69AR lung tumor cells viability, ATP luminescence, 72 h; at 10 µM; stronger effect = lower value
[6] = MRP1 drug-resistance reversers in H69AR cells – cell-based, doxorubicin co-treatment, pilot screen (AID 601); details: CellTiter-Glo, 72 h, at 10 µM; for differential viability (reversal): stronger effect = higher value
[7] = yeast transport mutant growth inhibition pilot in 384-well plates, post-Golgi transport modulator project (AID 636; in the data active means inhibition above about 31%); details: absorbance 615 nm, about 18 h, stronger effect = higher value
[8] = growth suppression of yeast trafficking mutant, preliminary HTS, modulators of trafficking downstream of Golgi apparatus project, 1536-format plate, OD 615 nm (AID 637; in the data active means inhibition above about 30%); details: yeast transport mutant growth, absorbance 615 nm, 18 h; stronger effect = higher value
[9] = S. cerevisiae growth inhibition in permissive medium (OD615), pilot counter-assay for S. cerevisiae lifespan shortening project, permissive growth control (AID 705;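 active means growth inhibition above 25% in both replicates, a cutoff set 3 SD above the mean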); details: OD615, 24 h, at 10 µM, stronger effect = higher value
[10] = S. cerevisiae growth inhibition in restrictive medium, OD615, pilot screen, restrictive growth control, yeast lifespan reduction project (AID 706;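 active means growth inhibition above a set limit, 3 SD over mean compound inhibition, in both replicates, cut at about 43% in these data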;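 further: modified DeaD lifespan yeast strain shifted to restrictive glucose medium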); details: OD615, 48 h, at 10 µM, stronger effect = higher value
[11] = doxorubicin toxicity protection in MRP-1 cells – H69AR cells, CellTiter-Glo, duplicate, MRP-1 activator project, pilot screen (AID 807;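 active means viability increase at or above a cutoff of the median across tested compounds plus 3 SD, cut at about 8.5% in these data, passing the limit was not always enough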;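 further: compound pretreatment 18-22 h then 72 h combined with doxorubicin; 0% = doxorubicin alone and 100% = vehicle without doxorubicin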); details: H69AR viability with doxorubicin, CellTiter-Glo luminescence; at 10 µM; stronger effect = higher value
[12] = viability of HCT116 without oncogenic beta-catenin – human colon tumor cells, pilot screen (AID 823;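 active means cell viability at or below a set limit in both duplicate runs, the limit being the all-compound median minus 4 SD, cut at about 23% in these data, passing the limit was not always enough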;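 further: 0% = wells killed by 20 µM Hyamine and 100% = untreated DMSO cell wells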); details: HCT116 beta-catenin knockout viability, CellTiter-Glo, 60 h; at 10 µM; stronger effect = lower value
[13] = viability of PTEN-null HCT116 cells – cell-based, HCT116 clonal line, CellTiter-Glo, pilot screen (AID 824;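 active means viability at or below 27.92% in each of two runs, the all-compound median minus 4 SD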;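 further: 0% = 20 µM Hyamine control and 100% = vehicle cell control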); details: HCT116 PTEN-deleted viability, 60 h, at 10 µM, stronger effect = lower value
[14] = RAM pathway blockade in budding yeast – dse1pr::URA3 reporter, 5-FOA selection, pilot screen (AID 869;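 active means inhibition over a set limit, the all-compound mean plus 3 SD, in both replicate runs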;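 further: 0% = DMSO wells with no growth and 100% = 10 µM 1-NA-PP1 with full growth; RAM network block rescues cells from 5-FOA so hits raise OD615 growth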); details: S. cerevisiae dse1pr::URA3 5-FOA growth, OD615, 2 d; at 10 µM; stronger effect = higher value; strain carries analog-sensitive mutant Cbk1 kinase
[15] = RAM signaling pathway blockade in yeast – S. cerevisiae, Pdr1DBD-CYC8 efflux-inhibited sensitized strain, primary screen (AID 1298;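 active means RAM network inhibition above 8.4% in each of two replicates, 3 SD over the compound average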;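 further: 0% = DMSO untreated cells without growth and 100% = 10 µM 1-NA-PP1 full growth; higher means more yeast growth rescued from 5-FOA killing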); details: S. cerevisiae cbk1-as DSE1-URA3 strain, 5-FOA growth OD615, 2 d; at 50 µM; stronger effect = higher value
[16] = H69AR cells + 2 uM doxorubicin, measured here: viability with 2 uM doxorubicin, stronger effect = lower value
[17] = H69AR cells, compound alone cytotoxicity

Sequence of Receptor tyrosine-protein kinase erbB-2 (Homo sapiens) (P04626 whole entry, looked up): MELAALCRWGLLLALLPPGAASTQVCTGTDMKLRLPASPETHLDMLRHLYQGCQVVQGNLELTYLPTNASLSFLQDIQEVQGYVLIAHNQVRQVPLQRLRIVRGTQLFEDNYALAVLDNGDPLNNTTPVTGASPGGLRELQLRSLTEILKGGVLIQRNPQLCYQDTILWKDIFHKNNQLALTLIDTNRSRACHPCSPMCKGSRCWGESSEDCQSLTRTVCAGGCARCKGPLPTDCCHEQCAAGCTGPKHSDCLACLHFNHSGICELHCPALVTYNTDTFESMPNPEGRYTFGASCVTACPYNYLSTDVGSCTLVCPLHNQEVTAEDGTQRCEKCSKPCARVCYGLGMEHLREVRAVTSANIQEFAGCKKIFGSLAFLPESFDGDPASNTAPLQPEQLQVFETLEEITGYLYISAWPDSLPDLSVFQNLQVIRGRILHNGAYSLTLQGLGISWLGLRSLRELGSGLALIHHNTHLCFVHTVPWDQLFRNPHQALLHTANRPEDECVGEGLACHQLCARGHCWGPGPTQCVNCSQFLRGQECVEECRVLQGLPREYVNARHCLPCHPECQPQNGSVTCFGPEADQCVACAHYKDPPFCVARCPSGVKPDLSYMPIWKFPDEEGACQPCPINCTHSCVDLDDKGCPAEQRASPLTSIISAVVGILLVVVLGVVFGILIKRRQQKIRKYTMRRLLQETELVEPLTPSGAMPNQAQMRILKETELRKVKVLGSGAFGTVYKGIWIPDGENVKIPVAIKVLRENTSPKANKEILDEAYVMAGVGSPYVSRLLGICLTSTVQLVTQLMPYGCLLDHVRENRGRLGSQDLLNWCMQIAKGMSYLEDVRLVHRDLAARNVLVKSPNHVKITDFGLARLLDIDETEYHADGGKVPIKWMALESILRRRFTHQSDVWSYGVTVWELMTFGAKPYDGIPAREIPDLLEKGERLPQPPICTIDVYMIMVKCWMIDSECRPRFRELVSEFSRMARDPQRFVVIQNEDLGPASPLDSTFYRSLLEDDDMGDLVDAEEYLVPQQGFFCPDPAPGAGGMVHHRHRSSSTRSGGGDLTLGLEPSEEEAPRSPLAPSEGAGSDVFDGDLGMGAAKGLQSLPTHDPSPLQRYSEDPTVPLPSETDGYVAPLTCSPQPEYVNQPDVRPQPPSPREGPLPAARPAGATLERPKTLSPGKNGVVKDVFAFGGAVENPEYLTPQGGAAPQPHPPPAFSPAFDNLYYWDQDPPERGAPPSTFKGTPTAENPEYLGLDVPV

## CCOC(=O)CN1CC23C=CC(O2)C(C(=O)Nc2ccc(OCC)cc2)C3C1=O (stereo unspecified)
[1]
  viability: 100%
[2]
  Her2 level: 96% (inactive)
[3]
  viability: 100% (inactive)
[4]
  viability: 102% (inactive)
[5]
  viability: 96.4% (inactive)
[6]; H69AR cells + 2 uM doxorubicin
  differential viability (reversal): 7.16% (inactive)
[6]; [16]
  viability: 89.2%
[6]; [17]
  viability: 96.4%
[7]
  inhibition: -4.53% (inactive)
[8]
  inhibition: 0.49% (inactive)
[9]
  growth inhibition: 17% (inactive)
[10]
  growth inhibition: 13.4% (inactive)
[11]
  viability increase: -0.57% (inactive)
[12]
  viability: 112% (inactive)
[13]
  viability: 105% (inactive)
[14]
  inhibition: 2.22% (inactive)
[15]
  RAM network inhibition: 0.21% (inactive)

## O=C(Nc1ccncc1)C1CCCN(S(=O)(=O)c2cccc3cccnc23)C1 (stereo unspecified)
[1]
  viability: 84.5%
[2]
  Her2 level: 104% (inactive)
[3]
  viability: 84.5% (inactive)
[4]
  viability: 63% (inactive)
[5]
  viability: 17.4% (active)
[6]; H69AR cells + 2 uM doxorubicin
  differential viability (reversal): -58.8% (inactive)
[6]; [16]
  viability: 76.2%
[6]; [17]
  viability: 17.4%
[7]
  inhibition: -7.07% (inactive)
[8]
  inhibition: 3.33% (inactive)
[9]
  growth inhibition: -10.3% (inactive)
[10]
  growth inhibition: -4.11% (inactive)
[11]
  viability increase: -6.31% (inactive)
[12]
  viability: 19.9% (active)
[13]
  viability: 23.8% (active)
[14]
  inhibition: 1.59% (inactive)
[15]
  RAM network inhibition: 2.56% (inactive)

## C=C(Cl)COc1ccc2c(C)cc(=O)oc2c1
[1]
  viability: 108%
[2]
  Her2 level: 92.5% (inactive)
[3]
  viability: 108% (inactive)
[4]
  viability: 102% (inactive)
[5]
  viability: 101% (inactive)
[6]; H69AR cells + 2 uM doxorubicin
  differential viability (reversal): -2.75% (inactive)
[6]; [16]
  viability: 103%
[6]; [17]
  viability: 101%
[7]
  inhibition: 1.89% (inactive)
[8]
  inhibition: -5.56% (inactive)
[9]
  growth inhibition: -6.04% (inactive)
[10]
  growth inhibition: 5.47% (inactive)
[11]
  viability increase: -0.42% (inactive)
[12]
  viability: 97.8% (inactive)
[13]
  viability: 84% (inactive)
[14]
  inhibition: 0.795% (inactive)
[15]
  RAM network inhibition: 0.1% (inactive)

— PubChem BioAssay
